# Laboratory results reported in PubChem BioAssay AID1159580 (chemical genetic matrix, 2015).
# Where “and” joins values, the source holds several entries; their conditions need not be identical. Equal values may be shown once. The campaign covered roughly 5,500 compounds. About 2,000 (36%) were called active. About 18% were inconclusive and are not listed. Cut-off read from the data, not from the text of the source: active = normalized growth mostly below about 0.91 (no sharp cut-off); inconclusive = no clear call, values can overlap the other calls; inactive = mostly above about 0.92. This is one part of the list.
# Experiment: chemical genetic growth profiling, strain panel (AID 1159580);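 note: tested at 20 µM; growth read once vehicle control cultures reached saturation at 30 °C; 1 = growth at the plate median or of vehicle wells; lower values mean less growth of the strain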
# Conditions: S. cerevisiae deletion strains, growth OD
compound,measurement,setting,value
C=C[C@@](C)(O)CCC1C(=C)CCC2[C@@](C)(CO)CCC[C@]12C (stereo partly drawn),normalized growth,"locus YAL021C, strain ccr4, stronger effect = lower value",0.994 (inactive)
same,normalized growth,"locus YAL026C, strain drs2, stronger effect = lower value",0.972 (inactive)
same,normalized growth,"locus YAL030W, strain snc1, stronger effect = lower value",1.07 (inactive)
same,normalized growth,"locus YBL061C, strain skt5, stronger effect = lower value",1.06 (inactive)
same,normalized growth,"locus YBR009C, strain hhf1, stronger effect = lower value",0.925 (inactive)
same,normalized growth,"locus YBR021W, strain FUR4, stronger effect = lower value",0.772 (active)
same,normalized growth,"locus YBR023C, strain chs3, stronger effect = lower value",1.02 (inactive)
same,normalized growth,"locus YBR171W, strain sec66, stronger effect = lower value",1.08 (inactive)
same,normalized growth,"locus YBR229C, strain ROT2, stronger effect = lower value",1.06 (inactive)
same,normalized growth,"locus YBR231C, strain swc5, stronger effect = lower value",1.12 [resistant] (active)
same,normalized growth,"locus YBR279W, strain paf1, stronger effect = lower value",0.997 (inactive)
same,normalized growth,"locus YCL011C, strain gbp2, stronger effect = lower value",1.02 (inactive)
same,normalized growth,"locus YCL016C, strain dcc1, stronger effect = lower value",0.974 (inactive)
same,normalized growth,"locus YCL029C, strain bik1, stronger effect = lower value",0.972 (inactive)
same,normalized growth,"locus YCL061C, strain MRC1, stronger effect = lower value",0.963 (inactive)
same,normalized growth,"locus YCL069W, strain vba3, stronger effect = lower value",1.03 (inactive)
same,normalized growth,"locus YCR088W, strain abp1, stronger effect = lower value",1.06 (inactive)
same,normalized growth,"locus YDL005C, strain med2, stronger effect = lower value",1.05 (inactive)
same,normalized growth,"locus YDL035C, strain GPR1, stronger effect = lower value",0.794 (active)
same,normalized growth,"locus YDL040C, strain nat1, stronger effect = lower value",1.08 [resistant] (active)
same,normalized growth,"locus YDL074C, strain BRE1, stronger effect = lower value",0.982 (inactive)
same,normalized growth,"locus YDL101C, strain DUN1, stronger effect = lower value",1.05 (inactive)
same,normalized growth,"locus YDL134C, strain PPH21, stronger effect = lower value",0.979 (inactive)
same,normalized growth,"locus YDL185W, strain tfp1, stronger effect = lower value",1.02 (inactive)
same,normalized growth,"locus YDL192W, strain arf1, stronger effect = lower value",0.989 (inactive)
same,normalized growth,"locus YDR001C, strain nth1, stronger effect = lower value",1.08 [resistant] (active)
same,normalized growth,"locus YDR069C, strain doa4, stronger effect = lower value",1.05 (inactive)
same,normalized growth,"locus YDR101C, strain arx1, stronger effect = lower value",0.915 (active)
same,normalized growth,"locus YDR137W, strain rgp1, stronger effect = lower value",0.758 (active)
same,normalized growth,"locus YDR150W, strain NUM1, stronger effect = lower value",1.09 (inactive)
same,normalized growth,"locus YDR159W, strain sac3, stronger effect = lower value",0.997 (inactive)
same,normalized growth,"locus YDR162C, strain NBP2, stronger effect = lower value",0.84 (inactive)
same,normalized growth,"locus YDR195W, strain ref2",1.25 [resistant] (active)
same,normalized growth,"locus YDR297W, strain sur2, stronger effect = lower value",1.04 (inactive)
same,normalized growth,"locus YDR318W, strain mcm21, stronger effect = lower value",0.99 (inactive)
same,normalized growth,"locus YDR334W, strain swr1, stronger effect = lower value",1.1 [resistant] (active)
same,normalized growth,"locus YDR335W, strain msn5, stronger effect = lower value",0.982 (inactive)
same,normalized growth,"locus YDR388W, stronger effect = lower value",1.02 (inactive)
same,normalized growth,"locus YDR392W, strain spt3, stronger effect = lower value",0.833 (inactive)
same,normalized growth,"locus YDR502C, strain sam2, stronger effect = lower value",0.985 (inactive)
same,normalized growth,"locus YEL003W, strain gim4, stronger effect = lower value",0.948 (inactive)
same,normalized growth,"locus YEL037C, strain rad23, stronger effect = lower value",1.05 (inactive)
same,normalized growth,"locus YEL061C, strain CIN8 (second series), stronger effect = lower value",1.07 (inactive)
same,normalized growth,"locus YEL061C, strain CIN8, stronger effect = lower value",1.07 (inactive)
same,normalized growth,"locus YER015W, strain faa2, stronger effect = lower value",1 (inactive)
same,normalized growth,"locus YER016W, strain bim1, stronger effect = lower value",1.05 (inactive)
same,normalized growth,"locus YER110C, stronger effect = lower value",1.06 (inactive)
same,normalized growth,"locus YER111C, strain swi4, stronger effect = lower value",1.07 (inactive)
same,normalized growth,"locus YER155C, strain BEM2 (second series), stronger effect = lower value",1.22 [resistant] (active)
same,normalized growth,"locus YER155C, strain BEM2, stronger effect = lower value",1.09 [resistant] (active)
same,normalized growth,"locus YER167W, strain BCK2, stronger effect = lower value",1.01 (inactive)
same,normalized growth,"locus YFR010W, strain ubp6, stronger effect = lower value",1.07 (inactive)
same,normalized growth,"locus YGL078C, strain dbp3, stronger effect = lower value",0.871 (active)
same,normalized growth,"locus YGL086W, strain mad1, stronger effect = lower value",1 (inactive)
same,normalized growth,"locus YGL167C, strain pmr1, stronger effect = lower value",1.06 (inactive)
same,normalized growth,"locus YGL173C, strain kem1, stronger effect = lower value",0.913 (inactive)
same,normalized growth,"locus YGL227W, strain vid30, stronger effect = lower value",1.06 (inactive)
same,normalized growth,"locus YGL240W, strain doc1, stronger effect = lower value",0.974 (inactive)
same,normalized growth,"locus YGL248W, strain PDE1, stronger effect = lower value",0.982 (inactive)
same,normalized growth,"locus YGL253W, strain hxk2, stronger effect = lower value",1.02 (inactive)
same,normalized growth,"locus YGR078C, strain PAC10, stronger effect = lower value",1.02 (inactive)
same,normalized growth,"locus YGR135W, strain pre9, stronger effect = lower value",0.992 (inactive)
same,normalized growth,"locus YGR252W, strain gcn5, stronger effect = lower value",0.92 (inactive)
same,normalized growth,"locus YHR013C, strain ard1, stronger effect = lower value",1.11 (inactive)
same,normalized growth,"locus YHR027C, strain rpn1, stronger effect = lower value",1.02 (inactive)
same,normalized growth,"locus YHR030C, strain SLT2, stronger effect = lower value",1.09 [resistant] (active) and 0.872 (inactive)
same,normalized growth,"locus YHR079C, strain IRE1 (second series), stronger effect = lower value",1.05 (inactive)
same,normalized growth,"locus YHR079C, strain IRE1, stronger effect = lower value",0.862 (inactive)
same,normalized growth,"locus YHR094C, strain hxt1, stronger effect = lower value",1.04 (inactive)
same,normalized growth,"locus YHR129C, strain ARP1, stronger effect = lower value",1.05 (inactive)
same,normalized growth,"locus YHR142W, strain chs7, stronger effect = lower value",1.01 (inactive)
same,normalized growth,"locus YHR200W, strain rpn10, stronger effect = lower value",1.02 (inactive)
same,normalized growth,"locus YIL066C, strain RNR3, stronger effect = lower value",0.996 (inactive)
same,normalized growth,"locus YIL073C, strain SPO22, stronger effect = lower value",1.01 (inactive)
same,normalized growth,"locus YIL125W, strain kgd1, stronger effect = lower value",0.973 (inactive)
same,normalized growth,"locus YIR030C, strain dcg1, stronger effect = lower value",1.05 (inactive)
same,normalized growth,"locus YJL092W, strain hpr5, stronger effect = lower value",1.02 (inactive)
same,normalized growth,"locus YJL095W, strain BCK1 (second series), stronger effect = lower value",1.07 (inactive)
same,normalized growth,"locus YJL095W, strain BCK1, stronger effect = lower value",1.02 (inactive) and 0.886 (inactive)
same,normalized growth,"locus YJL115W, strain asf1, stronger effect = lower value",1.07 (inactive)
same,normalized growth,"locus YJL129C, strain trk1, stronger effect = lower value",1.02 (inactive)
same,normalized growth,"locus YJL134W, strain LCB3, stronger effect = lower value",1.07 (inactive)
same,normalized growth,"locus YJL154C, strain vps35, stronger effect = lower value",1.09 [resistant] (active)
same,normalized growth,"locus YJL164C, strain tpk1, stronger effect = lower value",0.963 (inactive)
same,normalized growth,"locus YJL166W, strain qcr8, stronger effect = lower value",0.968 (inactive)
same,normalized growth,"locus YJL168C, strain set2, stronger effect = lower value",1.07 (inactive)
same,normalized growth,"locus YJL187C, strain SWE1 (second series), stronger effect = lower value",0.995 (inactive)
same,normalized growth,"locus YJL187C, strain SWE1, stronger effect = lower value",1.01 (inactive)
